Assay results taken from PubChem BioAssay (EPA / NIEHS).
Records with an inconclusive call do not appear. Calls of active or inactive are those of the source. Rule for the calls, unless noted: active = hit-call score of the fitted dose curve at least 0.9, where 1 is the maximum; inconclusive = response in the unintended direction; inactive = score below 0.9.

How the values were obtained:
[1] = target: Oxysterols receptor LXR-alpha (Homo sapiens) (UniProt Q13133); test: ATG_LXRa_TRANS: Attagene TRANS-FACTORIAL HepG2 Assay for human Liver X Receptor alpha (LXRa) (AID 2282980); conditions: HepG2 Attagene TRANS reporter, LXRa transactivation
Sequence of Oxysterols receptor LXR-alpha (Homo sapiens) (Q13133 whole entry, looked up, the tested form may be a part): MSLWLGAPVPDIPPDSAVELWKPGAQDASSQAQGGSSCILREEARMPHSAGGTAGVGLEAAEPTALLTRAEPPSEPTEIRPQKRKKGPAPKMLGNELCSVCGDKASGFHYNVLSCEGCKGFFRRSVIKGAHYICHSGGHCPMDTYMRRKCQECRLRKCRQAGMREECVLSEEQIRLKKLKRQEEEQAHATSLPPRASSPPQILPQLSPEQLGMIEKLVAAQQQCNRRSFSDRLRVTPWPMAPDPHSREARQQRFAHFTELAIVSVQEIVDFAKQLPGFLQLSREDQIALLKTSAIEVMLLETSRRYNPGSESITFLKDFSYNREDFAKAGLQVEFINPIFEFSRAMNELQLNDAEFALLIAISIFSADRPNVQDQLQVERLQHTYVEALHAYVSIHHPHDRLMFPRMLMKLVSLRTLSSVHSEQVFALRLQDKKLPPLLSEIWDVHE
Procedure, shortened: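 Read-out: reporter transcript levels by RT-PCR plus capillary electrophoresis, fluorescence intensity. Transiently transfected HepG2, exogenous NR-GAL4 chimera, GAL4-UAS reporters; 24 h compound exposure. Activity = increase over DMSO negative control.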

[2] = target: Hepatocyte nuclear factor 4-alpha (Homo sapiens) (UniProt P41235); test: ATG_HNF4a_TRANS: Attagene TRANS-FACTORIAL HepG2 Assay for human Hepatocyte Nuclear Factor 4 alpha (HNF4a) (AID 2282982); conditions: HepG2 HNF4a transactivation reporter, mRNA readout
Sequence of Hepatocyte nuclear factor 4-alpha (Homo sapiens) (P41235 whole entry, looked up): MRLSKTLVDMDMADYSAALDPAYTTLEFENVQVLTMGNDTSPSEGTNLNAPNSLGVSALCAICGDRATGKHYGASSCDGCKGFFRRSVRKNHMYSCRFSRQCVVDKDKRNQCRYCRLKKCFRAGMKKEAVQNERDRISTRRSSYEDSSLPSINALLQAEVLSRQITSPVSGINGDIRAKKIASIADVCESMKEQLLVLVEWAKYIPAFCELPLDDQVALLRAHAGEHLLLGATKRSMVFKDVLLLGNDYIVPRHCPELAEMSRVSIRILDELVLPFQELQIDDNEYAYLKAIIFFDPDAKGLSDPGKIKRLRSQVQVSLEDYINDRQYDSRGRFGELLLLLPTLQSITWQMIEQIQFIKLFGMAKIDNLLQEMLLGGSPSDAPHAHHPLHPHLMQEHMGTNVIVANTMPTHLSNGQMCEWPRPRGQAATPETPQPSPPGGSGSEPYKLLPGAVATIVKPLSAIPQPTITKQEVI
Procedure, shortened: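 Multiplexed reporter assay: transfected HepG2, 24 h exposure, total RNA → oligo(dT) RT → PCR → 6-FAM extension → HpaI digest → CE fluorescence. DMSO = negative control.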

[3] = ATG_M_06_TRANS: Attagene TRANS-FACTORIAL HepG2 Assay for M06 Transcription Factor (Internal Marker) (AID 2282983); conditions: HepG2 Attagene TRANS M06 internal marker reporter
Procedure, shortened: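 Read-out: fluorescent reporter cDNA fragments resolved by capillary electrophoresis after RT-PCR and HpaI cut. Source cells were HepG2 carrying transfected multi-reporter GAL4 constructs, dosed 24 h. Increase over DMSO control analysed.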

[4] = ATG_M_32_TRANS: Attagene TRANS-FACTORIAL HepG2 Assay for M32 Transcription Factor (Internal Marker) (AID 2282984); conditions: HepG2 Attagene TRANS M32 internal marker reporter
Procedure, shortened: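 Cell-based TRANS-format assay in HepG2: exogenous chimeric GAL4 reporter units transiently expressed, compounds applied 24 h. Reporter mRNA detected by RT-PCR plus capillary electrophoresis; this readout is an internal background marker.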

[5] = target: Nuclear receptor subfamily 4 group A member 2 (Homo sapiens) (UniProt P43354); test: ATG_NURR1_TRANS: Attagene TRANS-FACTORIAL HepG2 Assay for human Nuclear Receptor Related Protein 1 (NURR1) (AID 2282985); conditions: HepG2 Attagene TRANS reporter, mRNA readout
Sequence of Nuclear receptor subfamily 4 group A member 2 (Homo sapiens) (P43354 whole entry, looked up, the tested form may be a part): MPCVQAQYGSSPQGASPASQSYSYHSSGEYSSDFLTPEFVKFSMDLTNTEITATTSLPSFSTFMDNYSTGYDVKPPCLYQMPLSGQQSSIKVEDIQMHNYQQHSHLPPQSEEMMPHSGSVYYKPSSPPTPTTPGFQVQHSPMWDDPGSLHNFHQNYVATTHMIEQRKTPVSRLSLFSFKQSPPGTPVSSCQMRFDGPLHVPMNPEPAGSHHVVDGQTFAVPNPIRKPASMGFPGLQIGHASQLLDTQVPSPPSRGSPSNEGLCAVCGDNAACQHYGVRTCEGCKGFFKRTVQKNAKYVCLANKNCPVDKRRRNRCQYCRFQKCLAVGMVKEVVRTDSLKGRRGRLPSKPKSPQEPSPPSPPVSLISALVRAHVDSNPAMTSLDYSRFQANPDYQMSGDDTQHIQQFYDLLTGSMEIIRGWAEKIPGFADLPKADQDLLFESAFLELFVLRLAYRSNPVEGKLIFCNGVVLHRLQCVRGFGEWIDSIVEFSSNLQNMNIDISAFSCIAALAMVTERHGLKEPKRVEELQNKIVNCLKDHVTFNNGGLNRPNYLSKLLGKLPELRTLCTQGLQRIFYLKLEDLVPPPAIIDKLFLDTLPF
Procedure, shortened: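 Measures transcriptional activation by an exogenous NR-Gal4 chimera in transfected HepG2 liver cells. After 24 h, reporter RNA is reverse-transcribed, amplified and resolved by capillary electrophoresis; DMSO defines baseline.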

[6] = target: Transcriptional activator Myb (Homo sapiens) (UniProt P10242); test: ATG_Myb_CIS: Attagene CIS-FACTORIAL HepG2 Assay for human Myeloblastosis (Myb) Proto-Oncogene Transcription Factor (AID 2282986; active = hit-call score of the fitted dose curve at least 0.9, where 1 is the maximum; inactive = score below 0.9); conditions: HepG2 Attagene CIS-FACTORIAL Myb reporter transcription; actives raise or lower the signal
Sequence of Transcriptional activator Myb (Homo sapiens) (P10242 whole entry, looked up): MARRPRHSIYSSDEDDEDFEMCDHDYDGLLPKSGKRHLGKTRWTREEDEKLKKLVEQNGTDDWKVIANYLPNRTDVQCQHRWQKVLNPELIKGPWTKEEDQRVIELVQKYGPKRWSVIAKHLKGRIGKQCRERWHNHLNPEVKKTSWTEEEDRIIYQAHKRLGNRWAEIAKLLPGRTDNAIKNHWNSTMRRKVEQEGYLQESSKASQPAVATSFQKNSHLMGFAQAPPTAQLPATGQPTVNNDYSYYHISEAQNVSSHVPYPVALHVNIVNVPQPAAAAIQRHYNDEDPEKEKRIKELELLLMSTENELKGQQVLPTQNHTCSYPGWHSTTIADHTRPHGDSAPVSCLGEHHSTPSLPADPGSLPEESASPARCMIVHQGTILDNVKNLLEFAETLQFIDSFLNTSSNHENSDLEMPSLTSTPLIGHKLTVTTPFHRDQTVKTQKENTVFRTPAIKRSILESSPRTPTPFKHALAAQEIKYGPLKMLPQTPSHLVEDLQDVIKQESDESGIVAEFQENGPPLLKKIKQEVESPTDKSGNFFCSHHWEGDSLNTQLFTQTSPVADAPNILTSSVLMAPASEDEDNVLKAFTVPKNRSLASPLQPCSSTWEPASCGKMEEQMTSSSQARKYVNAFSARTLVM
Procedure, shortened: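 Reporter transcript levels, quantified by fluorescent RT-PCR and capillary electrophoresis, serve as the read-out. Transfected HepG2 cells carrying cis-promoter reporter units are dosed for 24 hours, and curves are fitted bidirectionally against DMSO controls.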

[7] = target: Nuclear respiratory factor 1 (Homo sapiens) (UniProt Q16656); test: ATG_NRF1_CIS: Attagene CIS-FACTORIAL HepG2 Assay for human Nuclear Respiratory Factor 1 (NRF1) Orphan Gene (AID 2282987; active = hit-call score of the fitted dose curve at least 0.9, where 1 is the maximum; inactive = score below 0.9); conditions: HepG2 NRF1 cis-element reporter, Attagene multiplex; actives raise or lower the signal
Sequence of Nuclear respiratory factor 1 (Homo sapiens) (Q16656 whole entry, looked up): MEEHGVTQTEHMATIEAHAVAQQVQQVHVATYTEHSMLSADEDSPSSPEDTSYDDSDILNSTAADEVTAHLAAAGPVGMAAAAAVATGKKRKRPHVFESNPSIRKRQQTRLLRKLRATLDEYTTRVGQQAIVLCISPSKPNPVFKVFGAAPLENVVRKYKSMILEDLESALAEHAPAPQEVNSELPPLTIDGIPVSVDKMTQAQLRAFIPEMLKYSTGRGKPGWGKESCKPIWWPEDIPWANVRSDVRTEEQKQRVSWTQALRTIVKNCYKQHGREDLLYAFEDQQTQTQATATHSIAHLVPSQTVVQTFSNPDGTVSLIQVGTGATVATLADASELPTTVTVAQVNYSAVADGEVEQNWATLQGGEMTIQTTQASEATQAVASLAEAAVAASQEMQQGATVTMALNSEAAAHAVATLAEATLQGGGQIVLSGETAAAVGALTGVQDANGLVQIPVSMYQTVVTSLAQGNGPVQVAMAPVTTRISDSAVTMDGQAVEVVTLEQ
Procedure, shortened: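 Multiplexed cis-reporter assay, HepG2 cells, 24 h treatment. Total RNA → oligo(dT) RT → PCR with reporter-specific primers → 6-FAM primer extension → HpaI cut → CE. Bidirectional fit vs DMSO.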

[8] = ATG_NFI_CIS: Attagene CIS-FACTORIAL HepG2 Assay for human Nuclear Factor I (NFI) (AID 2282989; active = hit-call score of the fitted dose curve at least 0.9, where 1 is the maximum; inactive = score below 0.9); conditions: HepG2 cis-regulatory reporter, NFI response element transcription; actives raise or lower the signal
Procedure, shortened: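 Transfected HepG2 liver cells, exposed 24 h, supplied total RNA for oligo(dT) reverse transcription and reporter-specific PCR. Labelled, HpaI-cut fragments were sized by capillary electrophoresis; DMSO set the baseline for bidirectional fitting.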

[9] = target: Oxysterols receptor LXR-beta (Homo sapiens) (UniProt P55055); test: ATG_LXRb_TRANS: Attagene TRANS-FACTORIAL HepG2 Assay for human Liver X Receptor beta (LXRb) (AID 2282981); conditions: HepG2 Attagene TRANS GAL4-LXRb reporter, mRNA
Sequence of Oxysterols receptor LXR-beta (Homo sapiens) (P55055 whole entry, looked up, the tested form may be a part): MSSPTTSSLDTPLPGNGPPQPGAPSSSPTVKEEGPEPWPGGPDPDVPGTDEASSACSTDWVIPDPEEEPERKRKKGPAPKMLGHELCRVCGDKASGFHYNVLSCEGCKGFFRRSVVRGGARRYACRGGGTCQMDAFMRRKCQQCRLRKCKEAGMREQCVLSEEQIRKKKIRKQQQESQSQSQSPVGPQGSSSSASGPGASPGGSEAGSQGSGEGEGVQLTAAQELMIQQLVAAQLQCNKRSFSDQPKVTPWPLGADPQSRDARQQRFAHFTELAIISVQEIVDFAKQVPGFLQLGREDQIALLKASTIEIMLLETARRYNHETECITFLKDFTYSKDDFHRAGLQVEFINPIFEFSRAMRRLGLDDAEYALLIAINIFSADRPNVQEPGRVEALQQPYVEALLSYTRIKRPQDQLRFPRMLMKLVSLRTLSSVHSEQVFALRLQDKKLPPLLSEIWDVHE
Procedure, shortened: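 After 24 h of chemical treatment, transfected HepG2 cells yield total RNA; reporter cDNA is PCR-amplified, FAM-labelled, HpaI-cut and run on capillary electrophoresis. Signal reflects chimeric LXRb-Gal4 activity on GAL4-UAS reporters.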

Measured: AC50

CC=Cc1ccc(OCC)c(O)c1
not listed: [9]
inactive: all other assays above

Cc1occc(=O)c1OC(=O)C(C)C
not listed: [3] | [6] | [9]
inactive: all other assays above

Cc1c(C2(c3cc(Br)c(O)c(Br)c3C)OS(=O)(=O)c3ccccc32)cc(Br)c(O)c1Br
not listed: [3] | [9]
inactive: all other assays above

C=C(C)C(=O)OCCOC1CC2CC1C1C=CCC21 (stereo not drawn)
not listed: [9]
inactive: all other assays above

CCCCCCOC(=O)CCC
not listed: [2] | [4] | [5]
inactive: all other assays above

COC(=O)c1cccnc1
not listed: [5] | [9]
inactive: all other assays above

OC[C@H]1O[C@@H](Oc2ccc(O)cc2)[C@H](O)[C@@H](O)[C@@H]1O
inactive: [1] | [9] | [3] | [7] | [8]

C/C=C(\C)C(=O)OCCc1ccccc1
not listed: [4] | [9]
inactive: all other assays above

C=CCCCCCCCCCC
not listed: [2] | [3]
inactive: all other assays above

Cc1ncc([N+](=O)[O-])n1CCO
inactive: [1] | [2] | [3] | [6] | [7]

CCN(CCN)c1cccc(C)c1
not listed: [2] | [9]
inactive: all other assays above

CCOCCOCCOCC
not listed: [3] | [9]
inactive: all other assays above

CCOc1ccc(N=Nc2ccc(C=Cc3ccc(N=Nc4ccc(OCC)cc4)cc3S(=O)(=O)O)c(S(=O)(=O)O)c2)cc1
not listed: [5] | [8] | [9]
inactive: all other assays above

CC(Oc1cc(Cl)ccc1Cl)C(=O)O (stereo not drawn)
inactive: [1] | [9] | [5] | [7] | [8]

C=CCCC(=O)/C=C/C1C(C)=CCCC1(C)C (stereo not drawn)
not listed: [2] | [4] | [9]
inactive: all other assays above

CCCCCCCC(=O)OCCCCCC
not listed: [2] | [9]
inactive: all other assays above

CN(C)c1cccc(O)c1
not listed: [2] | [3]
inactive: all other assays above

CCCC(=O)c1ccccc1
not listed: [2] | [5]
inactive: all other assays above

CCCC[O][Al]([O]CCCC)[O]CCCC
not listed: [2] | [5] | [9]
inactive: all other assays above

CCCCCCC(CO)CCCC (stereo not drawn)
not listed: [2] | [3] | [9]
inactive: all other assays above

O=CCc1ccccc1
not listed: [6] | [9]
inactive: all other assays above

CCC(C)c1cc([N+](=O)[O-])cc([N+](=O)[O-])c1OC(=O)OC(C)C (stereo not drawn)
active: [5] 27.1 µM | [6] 156 µM | [7] 143 µM | [8] 24.5 µM
inactive: [1] | [2] | [4]

COC(CC(C)CCCC(C)(C)O)OC (stereo not drawn)
inactive: [1] | [2] | [7] | [8]
